From ChEMBL document CHEMBL5058541

Tests used:
[1] = molecular target: Bromodomain-containing protein 4 (Homo sapiens) (UniProt O60885); details: Compound concentration 20.0 uM, Protein concentration 2.0 uM, Result type QC Liability
[2] = molecular target: T1, Transcription intermediary factor 1-alpha (Homo sapiens) (UniProt O15164); details: Compound concentration 20.0 uM, Protein concentration 2.0 uM, Result type QC Liability
T1 sequence (whole entry): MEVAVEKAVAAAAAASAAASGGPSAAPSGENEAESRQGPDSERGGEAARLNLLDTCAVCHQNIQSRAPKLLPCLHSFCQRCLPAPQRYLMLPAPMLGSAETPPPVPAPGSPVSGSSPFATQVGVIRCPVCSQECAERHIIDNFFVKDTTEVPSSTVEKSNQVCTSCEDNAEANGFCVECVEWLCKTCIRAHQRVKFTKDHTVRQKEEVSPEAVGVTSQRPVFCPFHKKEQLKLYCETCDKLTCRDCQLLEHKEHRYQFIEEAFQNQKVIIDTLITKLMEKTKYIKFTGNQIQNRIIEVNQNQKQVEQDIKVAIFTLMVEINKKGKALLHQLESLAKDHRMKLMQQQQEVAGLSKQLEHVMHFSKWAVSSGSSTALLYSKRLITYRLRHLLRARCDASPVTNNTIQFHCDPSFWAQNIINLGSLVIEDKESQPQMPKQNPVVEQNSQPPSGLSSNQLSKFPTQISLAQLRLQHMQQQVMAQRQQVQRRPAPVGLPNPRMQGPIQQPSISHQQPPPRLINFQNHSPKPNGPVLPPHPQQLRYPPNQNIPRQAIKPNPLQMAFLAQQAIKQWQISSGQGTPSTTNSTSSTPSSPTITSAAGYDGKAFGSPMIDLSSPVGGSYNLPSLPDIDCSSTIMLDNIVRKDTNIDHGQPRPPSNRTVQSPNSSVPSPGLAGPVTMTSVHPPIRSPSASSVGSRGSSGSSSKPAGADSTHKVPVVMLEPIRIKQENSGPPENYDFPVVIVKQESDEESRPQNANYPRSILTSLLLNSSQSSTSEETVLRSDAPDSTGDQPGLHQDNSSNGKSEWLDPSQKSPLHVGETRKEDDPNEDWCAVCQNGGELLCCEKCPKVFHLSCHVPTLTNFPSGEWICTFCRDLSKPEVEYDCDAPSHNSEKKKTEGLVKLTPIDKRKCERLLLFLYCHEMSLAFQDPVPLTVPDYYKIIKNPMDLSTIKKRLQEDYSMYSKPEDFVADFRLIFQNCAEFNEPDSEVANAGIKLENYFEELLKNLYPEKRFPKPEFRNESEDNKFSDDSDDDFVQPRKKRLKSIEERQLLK

| SMILES | ΔTm [1] [c] | ΔTm [2] [c] |
| --- | --- | --- |
| CS(=O)(=O)N1CCCC(NC(=O)[C@H](CCC2CCCCC2)NC(=O)c2ccc(CNC(=O)c3cnc4ccccn34)cc2)C1 (stereo partly drawn) | 0.345 | 0.0818 |
| O=C(NCCCN1CCOC1=O)c1cnc(NCc2cc(Br)ccc2Br)nc1NC1CCCC1 | 0 | 0 |
| CN(c1ncccc1CNc1ccnc(-c2nc3c(F)c(Cl)ccc3[nH]2)n1)S(C)(=O)=O | -0.76 | -0.07 |
| CN(C)C(=O)c1ccc(-c2cc(C(=O)N[C@@H]3CCc4ccccc43)no2)cc1O | -0.51 | -0.594 |
